According to PubChem BioAssay (Tox21):
Inconclusive results are not listed. The source made the active and inactive calls. Calls follow the shape of the dose curve; as a rule, active = well fitted curve in the direction sought with a large enough effect in the repeat runs; inconclusive = weak or mixed curves; inactive = no such curve, though single readings can be large; an effect the other way counts as inactive or inconclusive.

How the values were obtained:
[1] = biological target: Nuclear receptor subfamily 1 group I member 2 (Homo sapiens) (UniProt O75469); test: CYP3A4 induction through human pregnane X receptor (PXR) by small molecules, qHTS assay (AID 1346984); also: nearly all actives have a fitted effect of over 40% in size
In short: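 Induction measured in HepG2-based DPX-2 cells co-expressing human PXR and a CYP3A4 promoter-driven luciferase. After a 24-hour compound exposure, cells received CYP3A4 luciferin substrate at 3uM final for 3 hours, and light output was then recorded.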

[2] = biological target: Nuclear receptor subfamily 1 group I member 2 (Homo sapiens) (UniProt O75469); test: Human pregnane X receptor (PXR) activation by small molecules, qHTS assay (AID 1346985); also: nearly all actives have a fitted effect of over 40% in size; also: potency is read from the fitted curve at half-maximal effect
In short: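 DPX-2 cells (HepG2 co-transfected with a PXR response element and a CYP3A4-promoter luciferase construct) were seeded at 2,000 per well, rested 5 hr at 37C, then exposed to DMSO-dissolved compounds for 24 hr. Activation was read as luciferase luminescence.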

[3] = biological target: Cytochrome P450 2D6 (Homo sapiens) (UniProt P10635); test: Cytochrome P450 Family 2 Subfamily D Member 6 (CYP2D6) small molecule antagonists: luciferase reporter qHTS assay (AID 1671196); also: nearly all actives have a fitted effect of over 50% in size; also: potency is read from the fitted curve at half-maximal effect; as to activity change, negative = inhibition: series mostly up to about 120 µM
In short: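 Test chemicals meet CYP2D6 plus proluciferin substrate (10 min, RT); NADPH regenerating solution then drives turnover for 1 h. Detection reagent halts the reaction; luminescence measured after 20 min.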

[4] = biological target: Cytochrome P450 2C19 (Homo sapiens) (UniProt P33261); test: Cytochrome P450 Family 2 Subfamily C Member 19 (CYP2C19) small molecule antagonists: luciferase reporter qHTS assay (AID 1671197); also: nearly all actives have a fitted effect of over 65% in size; also: potency is read from the fitted curve at half-maximal effect; as to activity change, negative = inhibition: series mostly up to about 120 µM
In short: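 Quantitative high-throughput screen of the Tox21 library using CYP2C19 with proluciferin substrate. Reaction: NADPH regeneration, 37C, 1 h, after 10 min compound preincubation at room temperature. Readout: luminescence.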

[5] = biological target: Cytochrome P450 2C9 (Homo sapiens) (UniProt P11712); test: Cytochrome P450 Family 2 Subfamily C Member 9 (CYP2C9) small molecule antagonists: luciferase reporter qHTS assay (AID 1671198); also: nearly all actives have a fitted effect of over 50% in size; also: potency is read from the fitted curve at half-maximal effect; as to activity change, negative = inhibition: series mostly up to about 120 µM
In short: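 Enzyme-substrate mix preincubated with compound 10 min at room temperature; reaction started with NADPH regeneration solution, 1 h 37C. Luminescent luciferin product read after 20 min detection reagent.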

[6] = biological target: Cytochrome P450 1A2 (Homo sapiens) (UniProt P05177); test: Cytochrome P450 Family 1 Subfamily A Member 2 (CYP1A2) small molecule antagonists: luciferase reporter qHTS assay (AID 1671199); also: nearly all actives have a fitted effect of over 50% in size; also: potency is read from the fitted curve at half-maximal effect; as to activity change, negative = inhibition: series mostly up to about 120 µM
In short: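 Steps: enzyme-substrate mix dispensed; test compounds and furafylline control pinned in; 10 min room temperature; NADPH regeneration solution added, 1 h; reaction stopped with luciferin detection reagent; luminescence read after 20 min.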

[7] = biological target: Voltage-gated inwardly rectifying potassium channel KCNH2 (Homo sapiens) (UniProt Q12809); test: Human Ether-a-go-go-Related Gene (hERG) channel small molecule antagonists: fluorescence cell-based qHTS assay (AID 1671200);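 also: hERG-expressing U2OS cells given a thallium stimulus after FluxOR II dye loading; series mostly up to about 77 µM; nearly all actives have a fitted effect of over 50% in size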
In short: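 Kinetic two-minute fluorescence traces, sampled at 1 s, were collected following thallium stimulus of U2OS cells (1000 per well) that had been cultured overnight at 37 C and loaded with FluxOR II.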

[8] = biological target: Cytochrome P450 3A4 (Homo sapiens) (UniProt P08684); test: Cytochrome P450 Family 3 Subfamily A Member 4 (CYP3A4) small molecule antagonists: luciferase reporter qHTS assay (AID 1671201)
In short: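 Proluciferin-to-luciferin conversion by CYP3A4, NADPH-regenerated, 1 h RT; luminescence read as RLU. Ketoconazole as control.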
% is scaled to controls: 0 for no effect and ±100 for the full control effect.

Sequence of Cytochrome P450 2C19 (Homo sapiens) (P33261 whole entry, looked up): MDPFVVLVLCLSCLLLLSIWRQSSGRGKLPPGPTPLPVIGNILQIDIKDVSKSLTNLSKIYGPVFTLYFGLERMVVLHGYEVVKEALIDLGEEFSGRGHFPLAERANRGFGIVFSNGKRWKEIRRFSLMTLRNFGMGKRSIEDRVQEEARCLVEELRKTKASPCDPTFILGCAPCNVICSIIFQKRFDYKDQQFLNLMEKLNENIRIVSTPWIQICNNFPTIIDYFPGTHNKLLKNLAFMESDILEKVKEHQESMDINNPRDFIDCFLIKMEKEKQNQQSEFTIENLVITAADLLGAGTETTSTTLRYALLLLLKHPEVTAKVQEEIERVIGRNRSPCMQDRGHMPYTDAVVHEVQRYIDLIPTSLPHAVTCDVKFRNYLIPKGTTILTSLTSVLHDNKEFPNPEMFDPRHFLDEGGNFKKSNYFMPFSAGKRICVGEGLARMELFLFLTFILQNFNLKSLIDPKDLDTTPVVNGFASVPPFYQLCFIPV
Sequence of Cytochrome P450 1A2 (Homo sapiens) (P05177 whole entry, looked up): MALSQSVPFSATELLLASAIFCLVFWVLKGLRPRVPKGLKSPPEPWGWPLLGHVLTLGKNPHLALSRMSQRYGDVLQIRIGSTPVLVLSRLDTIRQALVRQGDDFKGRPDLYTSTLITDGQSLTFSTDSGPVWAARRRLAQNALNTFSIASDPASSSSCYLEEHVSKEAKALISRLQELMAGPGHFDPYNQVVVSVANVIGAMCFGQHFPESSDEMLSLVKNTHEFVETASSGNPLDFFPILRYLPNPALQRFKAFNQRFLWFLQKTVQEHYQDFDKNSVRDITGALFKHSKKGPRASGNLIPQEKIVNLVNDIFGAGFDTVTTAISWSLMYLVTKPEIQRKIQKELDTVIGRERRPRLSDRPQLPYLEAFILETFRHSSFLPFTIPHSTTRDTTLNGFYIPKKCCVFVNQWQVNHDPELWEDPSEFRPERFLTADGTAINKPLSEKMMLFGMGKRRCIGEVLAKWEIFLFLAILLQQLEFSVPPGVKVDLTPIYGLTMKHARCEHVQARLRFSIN
Sequence of Cytochrome P450 2D6 (Homo sapiens) (P10635 whole entry, looked up): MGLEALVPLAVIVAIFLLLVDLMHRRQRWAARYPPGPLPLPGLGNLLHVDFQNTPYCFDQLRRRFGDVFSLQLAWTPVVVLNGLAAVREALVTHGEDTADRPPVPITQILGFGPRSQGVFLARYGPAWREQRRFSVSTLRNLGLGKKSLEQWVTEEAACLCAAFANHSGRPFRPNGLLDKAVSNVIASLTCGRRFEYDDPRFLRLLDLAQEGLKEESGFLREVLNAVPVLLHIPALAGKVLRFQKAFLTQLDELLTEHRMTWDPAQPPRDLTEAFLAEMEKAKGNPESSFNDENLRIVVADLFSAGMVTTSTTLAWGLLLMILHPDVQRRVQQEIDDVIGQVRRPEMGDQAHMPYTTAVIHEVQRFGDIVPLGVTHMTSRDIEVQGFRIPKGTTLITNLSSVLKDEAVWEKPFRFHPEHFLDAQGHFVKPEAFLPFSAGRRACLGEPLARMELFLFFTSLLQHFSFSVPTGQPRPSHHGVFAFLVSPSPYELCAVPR
Sequence of Cytochrome P450 3A4 (Homo sapiens) (P08684 whole entry, looked up): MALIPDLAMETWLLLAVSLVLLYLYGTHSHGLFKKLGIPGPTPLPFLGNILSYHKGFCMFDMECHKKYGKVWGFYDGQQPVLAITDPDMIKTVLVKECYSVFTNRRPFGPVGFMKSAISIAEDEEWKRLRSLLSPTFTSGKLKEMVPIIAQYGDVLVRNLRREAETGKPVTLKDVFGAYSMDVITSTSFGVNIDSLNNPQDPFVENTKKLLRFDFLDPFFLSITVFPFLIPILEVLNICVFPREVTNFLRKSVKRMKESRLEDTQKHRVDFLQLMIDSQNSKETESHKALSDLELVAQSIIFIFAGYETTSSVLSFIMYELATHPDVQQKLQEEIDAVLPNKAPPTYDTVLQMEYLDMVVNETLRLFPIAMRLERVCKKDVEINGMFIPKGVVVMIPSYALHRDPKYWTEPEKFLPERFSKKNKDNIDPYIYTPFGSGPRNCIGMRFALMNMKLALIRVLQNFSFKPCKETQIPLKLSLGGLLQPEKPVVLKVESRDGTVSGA
Sequence of Voltage-gated inwardly rectifying potassium channel KCNH2 (Homo sapiens) (Q12809 whole entry, looked up): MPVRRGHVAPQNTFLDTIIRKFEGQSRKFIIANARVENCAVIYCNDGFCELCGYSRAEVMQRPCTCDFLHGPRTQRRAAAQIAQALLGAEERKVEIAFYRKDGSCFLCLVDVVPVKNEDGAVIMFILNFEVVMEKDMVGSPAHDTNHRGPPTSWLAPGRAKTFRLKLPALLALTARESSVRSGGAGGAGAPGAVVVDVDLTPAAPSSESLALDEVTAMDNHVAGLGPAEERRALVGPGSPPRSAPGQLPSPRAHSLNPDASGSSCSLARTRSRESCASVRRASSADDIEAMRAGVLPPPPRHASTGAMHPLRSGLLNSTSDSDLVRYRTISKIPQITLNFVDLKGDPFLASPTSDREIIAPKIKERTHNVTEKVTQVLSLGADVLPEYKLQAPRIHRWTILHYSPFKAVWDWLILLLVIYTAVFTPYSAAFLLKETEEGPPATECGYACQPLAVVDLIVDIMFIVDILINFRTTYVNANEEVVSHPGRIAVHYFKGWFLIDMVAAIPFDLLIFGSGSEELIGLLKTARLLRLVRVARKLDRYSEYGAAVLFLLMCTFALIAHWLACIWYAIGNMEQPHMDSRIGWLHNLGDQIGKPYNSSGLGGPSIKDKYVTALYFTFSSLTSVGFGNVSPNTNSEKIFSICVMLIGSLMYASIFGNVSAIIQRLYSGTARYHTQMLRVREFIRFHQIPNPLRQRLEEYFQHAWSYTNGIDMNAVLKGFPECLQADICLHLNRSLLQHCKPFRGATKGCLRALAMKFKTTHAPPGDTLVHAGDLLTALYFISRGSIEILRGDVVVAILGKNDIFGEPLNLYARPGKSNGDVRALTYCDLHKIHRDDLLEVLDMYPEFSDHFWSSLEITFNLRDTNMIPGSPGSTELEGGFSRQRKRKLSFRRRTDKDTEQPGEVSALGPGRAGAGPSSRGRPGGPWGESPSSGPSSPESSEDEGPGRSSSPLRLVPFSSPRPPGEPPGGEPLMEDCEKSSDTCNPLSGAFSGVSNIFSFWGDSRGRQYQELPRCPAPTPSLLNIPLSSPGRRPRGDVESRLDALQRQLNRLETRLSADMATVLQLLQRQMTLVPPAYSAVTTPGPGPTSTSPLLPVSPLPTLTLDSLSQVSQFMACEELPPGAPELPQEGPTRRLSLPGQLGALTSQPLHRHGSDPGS
Sequence of Cytochrome P450 2C9 (Homo sapiens) (P11712 whole entry, looked up): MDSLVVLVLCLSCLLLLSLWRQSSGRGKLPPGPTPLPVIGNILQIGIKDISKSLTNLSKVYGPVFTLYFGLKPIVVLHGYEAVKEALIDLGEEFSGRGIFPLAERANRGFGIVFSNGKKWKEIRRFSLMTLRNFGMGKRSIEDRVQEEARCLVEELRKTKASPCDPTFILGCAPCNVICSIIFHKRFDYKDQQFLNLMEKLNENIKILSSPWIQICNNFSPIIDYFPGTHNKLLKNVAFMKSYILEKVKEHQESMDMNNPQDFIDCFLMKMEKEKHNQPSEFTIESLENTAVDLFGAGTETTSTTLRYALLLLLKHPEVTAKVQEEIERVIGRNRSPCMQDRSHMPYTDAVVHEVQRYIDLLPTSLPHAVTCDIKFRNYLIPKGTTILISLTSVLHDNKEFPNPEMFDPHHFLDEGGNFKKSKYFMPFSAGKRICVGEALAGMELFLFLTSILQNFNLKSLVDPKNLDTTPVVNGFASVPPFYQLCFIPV

Cc1oc(=O)oc1CN1CCN(c2cc3c(cc2F)c(=O)c(C(=O)O)c2n3C(C)S2)CC1 (centres undefined)
inactive: outcome [1] | Potency [2] | Potency [3] | Potency [4] | Potency [5] | Potency [6] | Potency [7] | Potency [8]

COc1ccc(/C=N/NC(=O)c2ccncc2)cc1OC
active: Potency [4] 34.7 µM | Potency [5] 17.4 µM
inactive: outcome [1] | Potency [2] | Potency [7]

NS(=O)(=O)c1ccc(Cl)c(S(N)(=O)=O)c1
inactive: outcome [1] | Potency [2] | Potency [5] | Potency [6] | Potency [8]

NCCc1ccn[nH]1
inactive: Potency [2] | Potency [3] | Potency [5] | Potency [6] | Potency [8]

O=c1cc(O)c(Cl)c[nH]1
inactive: outcome [1] | Potency [2] | Potency [3] | Potency [5] | Potency [6] | Potency [7] | Potency [8]

O=C(Nc1cccc(C2=NCCN2)c1)Nc1cccc(C2=NCCN2)c1
active: Potency [3] 16.9 µM
inactive: outcome [1] | Potency [2] | activity change, negative = inhibition [4] -6.53% [at 23.6 µM] | activity change, negative = inhibition [5] 0.456% [at 23.6 µM] | activity change, negative = inhibition [6] 12% [at 23.6 µM] | activity change, negative = inhibition [8] 41.3% [at 23.6 µM]

CCCCOC(=O)[C@@H](C)Oc1ccc(Oc2ccc(C(F)(F)F)cn2)cc1
inactive: Potency [3]
active: Potency [4] 25.3 µM | Potency [5] 16 µM | Potency [6] 20.1 µM

Nc1ccc(S(=O)(=O)NC(=O)c2ccccc2)cc1
inactive: outcome [1] | Potency [2] | Potency [4] | Potency [6] | Potency [7] | Potency [8]

O=C(Oc1ccccc1C(=O)O)c1ccccc1O
inactive: outcome [1] | Potency [2] | Potency [3] | Potency [6] | Potency [7] | Potency [8]

Cc1cccc(Nc2ccncc2S(=O)(=O)NC(=O)NC(C)C)c1
inactive: Potency [2] | Potency [3] | Potency [6] | Potency [7]
active: Potency [5] 13.8 µM

CC(=O)OCC(=O)[C@@]1(O)[C@H](OC(C)=O)C[C@H]2[C@@H]3CCC4=CC(=O)C=C[C@]4(C)[C@@]3(F)[C@@H](O)C[C@@]21C
inactive: Potency [3] | Potency [4] | Potency [5] | Potency [6] | Potency [7]

NS(=O)(=O)c1cc2c(cc1Cl)NC(C(Cl)Cl)NS2(=O)=O (centres undefined)
inactive: outcome [1] | Potency [2] | Potency [3] | Potency [5] | Potency [6] | Potency [7] | Potency [8]

NS(=O)(=O)c1cc2c(cc1Cl)NC(CC1CCCC1)NS2(=O)=O (centres undefined)
inactive: outcome [1] | Potency [2] | Potency [3] | Potency [4] | Potency [5] | Potency [7]

Nc1ccc(S(=O)(=O)Nc2ccccn2)cc1
inactive: outcome [1] | Potency [2] | Potency [3] | Potency [5] | Potency [6] | Potency [7]

O=C(/C=C/c1ccccc1)NCCO
inactive: outcome [1] | Potency [2] | Potency [7] | Potency [8]
active: Potency [5] 13.8 µM | Potency [6] 11.5 µM

Cc1ccc(S(=O)(=O)NC(=O)NC2CCCCCCC2)cc1
inactive: outcome [1] | Potency [3] | Potency [6] | Potency [7] | Potency [8]
active: Potency [5] 11 µM

NC(=O)C1(N2CCCCC2)CCN(CCCC(=O)c2ccc(F)cc2)CC1
inactive: Potency [2] | Potency [4] | Potency [5] | Potency [6] | Potency [8]
active: Potency [3] 4.9 µM

NC(=O)NC(=O)Cc1ccccc1
inactive: outcome [1] | Potency [2] | Potency [3] | Potency [4] | Potency [5] | Potency [8]

O=C(O)/C=C/c1ccccc1
inactive: outcome [1] | Potency [2] | Potency [5] | Potency [6] | Potency [7] | Potency [8]
active: Potency [3] 39.9 µM

CNCc1ccccc1
inactive: outcome [1] | Potency [2] | Potency [3] | Potency [7] | Potency [8]

COc1cc2c(Nc3ccc(Br)cc3F)ncnc2cc1OCC1CCN(C)CC1
inactive: outcome [1] | Potency [3] | Potency [4] | Potency [5] | Potency [7] | Potency [8]
active: Potency [2] 14.1 µM | Potency [6] 30.9 µM

COc1cc2c3cc1Oc1cc(ccc1O)C[C@@H]1c4c(cc(OC)c(O)c4Oc4ccc(cc4)C[C@@H]3N(C)CC2)CC[N+]1(C)C
inactive: outcome [1] | Potency [2] | Potency [3] | Potency [4] | Potency [5] | Potency [7] | Potency [8]

CCNC(=O)NCCCOc1cccc(CN2CCCCC2)c1
active: Potency [3] 13.8 µM

COCC(=O)Nc1c(I)c(C(=O)NCC(O)CO)c(I)c(C(=O)N(C)CC(O)CO)c1I (centres undefined)
inactive: outcome [1] | Potency [4] | Potency [5] | Potency [6] | Potency [8]

O=c1[nH]c(=O)c2[nH]c(=O)[nH]c2[nH]1
inactive: outcome [1] | Potency [2] | activity change, negative = inhibition [3] -9.18% [at 10.5 µM] | activity change, negative = inhibition [4] -2.11% [at 10.5 µM] | activity change, negative = inhibition [5] 10.1% [at 10.5 µM] | activity change, negative = inhibition [7] -12.8% [at 6.97 µM] | activity change, negative = inhibition [8] 20% [at 10.5 µM]

CN[C@@H]1[C@H](O)[C@H](NC)[C@H]2O[C@@]3(O)C(=O)C[C@@H](C)O[C@H]3O[C@@H]2[C@H]1O
inactive: outcome [1] | Potency [2] | Potency [5]
